Results filed as inconclusive are left out. Active and inactive are the calls of the source. Unless noted, no rule for the calls is given here.
Experiments:
[1] = qHTS profiling of the MIPE4 collection as inhibitors of Plasmodium falciparum (3D7) proliferation (AID 743344);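 also: scaled between DMSO vehicle wells and 0.29 µM artemisinin as full inhibition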; details: P. falciparum 3D7 in erythrocytes, SYBR Green DNA fluorescence, 72 h; at 28.5 µM unless noted
Outline: (§1)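 Erythrocytes infected with P. falciparum (0.3% parasitemia, 2.5% hematocrit) incubated with compounds 72 h at 37 C, 5% CO2. Lysis with saponin/Triton buffer containing SYBR Green I, overnight at room temperature in the dark; DNA fluorescence (485/535 nm) normalised to 0.29 uM artemisinin and DMSO.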

[2] = qHTS profiling of the MIPE4 collection as inhibitors of Plasmodium falciparum (DD2) proliferation (AID 743345); details: P. falciparum Dd2 in erythrocytes, SYBR Green DNA, 72 h; at 28.5 µM unless noted
Outline: as §1

[3] = qHTS profiling of the MIPE4 collection as inhibitors of Plasmodium falciparum (DD2) proliferation (Rep 2) (AID 743346); details: P. falciparum Dd2 in erythrocytes, SYBR Green DNA, 72 h; at 28.5 µM unless noted
Outline: as §1

[4] = qHTS profiling of the MIPE4 collection as inhibitors of Plasmodium falciparum (HB3) proliferation (AID 743347);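 also: plate controls were DMSO vehicle wells for no effect and artemisinin wells for full effect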; details: P. falciparum HB3 in erythrocytes, SYBR Green DNA, 72 h; at 28.5 µM unless noted
Outline: as §1

[5] = High-throughput drug toxicity screening in the BPDCN cell line Gen2.2 (AID 1224824); details: Gen2.2 BPDCN cells; at 45.8 µM (top of the series) unless noted
Outline: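 CellTiter-Glo luminescence read after 48 h compound exposure at 37 C defines viability; percent activity set with DMSO as 100% and bortezomib (9.2 uM final) as 0%. 500 exponentially growing cells per well, RPMI plus 10% FBS.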

[6] = High-throughput drug toxicity screening in the BPDCN cell line Cal-1 (AID 1224825); details: Cal-1 BPDCN cell viability, qHTS; at 45.8 µM (top of the series) unless noted
Outline: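 500 Cal-1 cells/well, RPMI + glutamine + 10% FBS (phenol red-free); cpd added by pin tool; 48 h, 37C, 5% CO2; CTG 15 min RT, lumi read. Normalised: DMSO 100%, bortezomib 9.2 uM 0%.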

[7] = qHTS assay for measurement of the activity of small molecule inhibitors on Zika virus induced Caspase-3 activity in human iPSC derived neural progenitor cells (hNPCs) (AID 1224857; active = well fitted curve in the direction sought with a large enough effect; an effect the other way counts as inactive or inconclusive; also: % of control where 0% means no effect; nearly all actives have a fitted effect of over 65% in size)
Outline: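 After overnight (16–20 h) culture at 350 cells/well, hNPCs get compound, then ZIKV 2 FFU/cell one hour later. Six hours on, Caspase-Glo 3/7 is added and luminescence measured.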

[8] = qHTS Screen of the MIPE 4.0 Collection Against Ewings Sarcoma (RDES) (AID 1259252; active = well fitted curve in the direction sought with a large enough effect; an effect the other way counts as inactive or inconclusive; also: nearly all actives have a fitted effect of over 35% in size; also: potency is read from the fitted curve at half-maximal effect)
Outline: (§2)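 After a 4 h attachment period in RPMI/5% FBS, cells were pin-dosed with test compounds; DMSO served as negative and 9.2 uM bortezomib (final) as positive control. Luminescent CellTiter-Glo signal at 48 h defined viability.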

[9] = qHTS Screen of the MIPE 4.0 Collection Against Ewings Sarcoma (TC71) (AID 1259253; active = well fitted curve in the direction sought with a large enough effect; an effect the other way counts as inactive or inconclusive; also: nearly all actives have a fitted effect of over 40% in size; also: potency is read from the fitted curve at half-maximal effect)
Outline: as §2

[10] = qHTS Screen of the MIPE 4.0 Collection Against Ewings Sarcoma (EW8) (AID 1259255; active = well fitted curve in the direction sought with a large enough effect; an effect the other way counts as inactive or inconclusive; also: nearly all actives have a fitted effect of over 35% in size; also: potency is read from the fitted curve at half-maximal effect;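 as to viability: 100% = DMSO-treated cells and 0% = medium-only wells without cells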)
Outline: as §2

[11] = qHTS profiling for inhibitors of Plasmodium falciparum (DD2) proliferation (AID 743323); details: lower = more inhibition; at 28.7 µM (top of the series) unless noted
Outline: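 SYBR Green fluorescence (ex 485, em 535 nm) of lysed cultures gives parasite DNA content; wells normalized to artemisinin (0.29 uM) and DMSO controls. Infected red cells: 0.3% parasitemia, 2.5% hematocrit, 72 h, 37 C.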

[12] = qHTS profiling for inhibitors of Plasmodium falciparum (HB3) proliferation (AID 743324; active = well fitted curve in the direction sought with a large enough effect; an effect the other way counts as inactive or inconclusive;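 also: 100% = DMSO vehicle wells and 0% = artemisinin-treated control wells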); details: Plasmodium falciparum HB3 blood-stage proliferation; at 28.7 µM (top of the series) unless noted
Outline: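 P. falciparum HB3 grown in erythrocytes (0.3% parasitemia, 2.5% hematocrit final) with compound for 72 h at 37 C, 5% CO2. Parasite DNA detected by SYBR Green after saponin/triton lysis overnight; normalized to 0.29 uM artemisinin and DMSO.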

[13] = qHTS Screen of the MIPE 4.0 Collection Against Ewings Sarcoma (TC32) (AID 1259256; active = well fitted curve in the direction sought with a large enough effect; an effect the other way counts as inactive or inconclusive; also: nearly all actives have a fitted effect of over 45% in size; also: potency is read from the fitted curve at half-maximal effect)
Outline: as §2

[14] = Identifying Small Molecule Inhibitors of Pancreatic Cancer Stem Cells (A2780, Spheroid) (AID 1259357; active = well fitted curve in the direction sought with a large enough effect; an effect the other way counts as inactive or inconclusive;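 also: compound exposure lasted 48 h before the ATP luminescence read; 100% = DMSO treated cells and 0% = wells without cells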); details: Potency: A2780 spheroid viability
Outline: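 Cytotoxicity read by CellTiter-Glo luminescence after 48 h compound exposure at 37C; percent activity scaled between DMSO-treated cells and cell-free wells. Spheroid formats used cells pre-formed 14 days in stem cell media on hydrogel.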

[15] = Identifying Small Molecule Inhibitors of Pancreatic Cancer Stem Cells (A278, Adherent) (AID 1259361; active = well fitted curve in the direction sought with a large enough effect; an effect the other way counts as inactive or inconclusive; also: nearly all actives have a fitted effect of over 35% in size;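 as to viability (% of control): 100% = DMSO-treated cells and 0% = cell-free media-only wells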)
Outline: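 Adherent (2D) versus sphere (3D) formats; spheres generated 14 d in SCM beforehand. Compound transferred by pin tool after 4 h, 48 h incubation, CellTiter-Glo endpoint.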

[16] = Identifying Small Molecule Inhibitors of Pancreatic Cancer Stem Cells (Panc1, Spheroid) (AID 1259359; active = well fitted curve in the direction sought with a large enough effect; an effect the other way counts as inactive or inconclusive;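 also: potency is read from the fitted curve at half-maximal effect; compound exposure lasted 48 h before reading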)
Outline: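 Monolayer and spheroid cultures are compared. Spheroids form over 14 days in stem cell medium on hydrogel-coated low-attachment plates, then are exposed to compound for 48 h before CellTiter-Glo luminescence.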

[17] = Identifying Small Molecule Inhibitors of Pancreatic Cancer Stem Cells (Panc1, Adherent) (AID 1259362; active = well fitted curve in the direction sought with a large enough effect; an effect the other way counts as inactive or inconclusive;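 also: compound exposure lasted 48 h before the viability read; plate controls were DMSO-treated cells for no effect and cell-free media wells for full effect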); details: Potency: viability
Outline: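 After a 4 h attachment period, compounds were pinned into wells and cultures held 48 h under standard incubator conditions. Viability was then measured as CellTiter-Glo luminescence following 10 min at room temperature.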

[18] = qHTS assay to identify small molecule inhibitors of chordoma cells - UCH-1 (AID 1259355; active = well fitted curve in the direction sought with a large enough effect; an effect the other way counts as inactive or inconclusive; also: % is scaled to controls: 0 for no effect and ±100 for the full control effect; nearly all actives have a fitted effect of over 55% in size)
Outline: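 Seed 800 cells per well; incubate overnight at 37 C, 5% CO2. Add test compounds (15 concentrations), then the auranofin–topoisomerase-agent combination. Incubate 48hr, add CellTiter-Glo, wait 30min, read luminescence.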

[19] = qHTS assay to identify small molecule inhibitors of chordoma cells - UCH-2 (AID 1259356; active = well fitted curve in the direction sought with a large enough effect; an effect the other way counts as inactive or inconclusive; also: % is scaled to controls: 0 for no effect and ±100 for the full control effect)

Structure (SMILES) | parasite growth, % of DMSO control [1] [%] | parasite growth remaining, % of DMSO control (lower = more inhibition) [2] [%] | parasite growth, % of control (lower = inhibition) [3] [%] | growth, % of control [4] [%] | cell viability, % of control (lower = more cytotoxic) [5] [%] | viability (% of control) [6] [%] | Potency [7] | Potency [8] | Potency [9] | Potency [10] | activity, percent of control [11] [%] | remaining proliferation (% of control), lower = more inhibition [12] [%] | Potency [13] | Potency [14] | IC50 (viability decrease) [15] | Potency [16] | Potency [17] | outcome [18] | outcome [19]
O=c1[nH]c(=O)n([C@H]2C[C@@H](O)[C@@H](CO)O2)cc1I | 85 | 39.2 | 77.7 | 62.7 | 138 | 87.5 | inactive | inactive | 5.9 µM (active) | 5.26 µM (active) |  |  |  |  |  |  |  |  | 
Cc1ccc(NC(=O)c2ccc(CN3CCN(C)CC3)cc2)cc1Nc1nc(-c2cccnc2)cs1 | 9.29 | 12 | 12.5 | 4.3 | 14.8 | 6.7 | inactive |  | 23.5 µM (active) | 23.5 µM (active) | 5.7 | 4.39 | 26.4 µM (active) | inactive |  |  |  |  | 
NC(=O)c1ccc(N(C(N)=O)c2c(F)cccc2F)nc1-c1ccc(F)cc1F | 79.5 | 104 | 59.1 | 78.7 | 215 | 92.1 | inactive |  | inactive | inactive | 83.3 | 85.6 | inactive |  | inactive |  |  |  | 
NC(=O)c1nnn(Cc2cc(Cl)c(C(=O)c3ccc(Cl)cc3)c(Cl)c2)c1N | 23.3 |  | 37 | 6.97 | 390 | 45.1 | inactive |  | 18.7 µM (active) | 26.4 µM (active) |  |  | 20.9 µM (active) |  |  |  |  |  | 
CNC(=O)c1ccc2c(C(=Nc3cccc(CN(C)C)c3)c3ccccc3)c(O)[nH]c2c1 | 19.9 | 18.6 | 15.2 | 19 | 4.19 | 19.6 | inactive | 16.6 µM (active) |  |  |  |  | inactive |  |  |  |  |  | 
Cn1c(=O)c(Oc2ccc(F)cc2F)cc2cnc(NC3CCOCC3)nc21 | 25.1 |  | 48.3 | 35.7 | 178 | 93.3 | inactive | inactive |  |  |  |  | inactive |  |  |  |  |  | 
COc1cc2c(cc1Cc1cccc(Cl)c1F)c(=O)c(C(=O)O)cn2[C@H](CO)C(C)C | 7.9 | 19 | 16.6 | 3.89 | 19.1 | 11 | inactive | 26.4 µM (active) | 20.9 µM (active) |  |  |  |  |  |  |  |  |  | 
CCCCC(C=O)NC(=O)C(CC(C)C)NC(=O)OCc1ccccc1 (centres undefined) | 4.5 | 8.7 | 9.29 | 4.08 | 52.9 | 62.2 | inactive |  | inactive |  |  |  | inactive |  |  |  |  |  | 
Cc1ccc(C(=O)N(CCCN)[C@@H](c2nc3cc(Cl)ccc3c(=O)n2Cc2ccccc2)C(C)C)cc1 | 4.61 | 7.03 |  | 6.88 | 4.1 | 3.23 | inactive | 0.0017 µM (active) | 0.0019 µM (active) |  | 0.933 | 0.0585 | inactive |  | 4.7 nM (active) | 3 nM (active) |  |  | 
C=C[C@@H]1CN2CCC1C[C@@H]2C(O)c1ccnc2ccc(OC)cc12 (some centres undefined) | 8.37 | 9.53 | 12 | 3.29 | 130 | 86 | inactive | 3.72 µM (active) | 4.18 µM (active) |  | 2.53 | 2.91 | 1.18 µM (active) |  |  |  |  |  | 
COC(=O)Nc1ccc(-c2nc(N3CCOCC3)c3cnn(C4CCN(C(=O)OC)CC4)c3n2)cc1 | 11.1 | 14.3 | 27.4 | 7.52 | 8.32 | 4.85 | inactive | 0.0372 µM (active) |  | 0.148 µM (active) | 7.64 | 0.698 |  |  |  |  | inactive |  | 
CN(C)CCCNC(=O)c1ccc(-c2cc(O)c3ncccc3c2)cc1 | 25.8 | 15.1 | 23.5 | 8.59 | 48.4 | 19.6 | inactive | 16.6 µM (active) |  |  | 5.19 | 5.15 | 14.8 µM (active) |  |  |  |  |  | 
CCCCCCOC(=O)N=C(N)c1ccc(NCc2nc3cc(C(=O)N(CCC(=O)OCC)c4ccccn4)ccc3n2C)cc1 | 9.57 | 28.2 | 16 | 7.43 | 274 | 17.1 | inactive |  | 20.9 µM (active) | 8.33 µM (active) |  |  | 7.43 µM (active) |  |  |  |  |  | 
CC[C@H](C)C(=O)O[C@H]1C[C@H](O)C=C2C=C[C@H](C)[C@H](CC[C@@H](O)C[C@@H](O)CC(=O)O)[C@H]21 | 96 | 105 | 162 | 101 | 113 | 113 | inactive | inactive |  |  |  |  | 20.9 µM (active) |  |  |  |  | inactive | inactive
CCCCC[C@H](O)C=C[C@H]1[C@H](O)CC(=O)[C@H]1CC=CCCCC(=O)O | 86 | 11.2 | 56.3 | 103 | 31.5 | 23.7 | inactive | inactive | 18.7 µM (active) |  |  |  | 20.9 µM (active) |  |  |  |  |  | 

Reference: PubChem BioAssay (NCATS)
